Over roughly 110,000 compounds, “z-score” has its median near -0.1; the highest 2% begin near 2. The full list was thinned out, with the highest values kept by preference. Activity calls are given as the source filed them.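 Rule for the calls: active = z-score in the third read window above 3 or below -3; inactive = the rest.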
Each compound was assayed against Metabotropic glutamate receptor 8 (Rattus norvegicus) (UniProt P70579) (assay: mGluR8 Gi/Go-coupled signaling modulation – cell-based, rat, thallium flux, HTS, primary screen (AID 488969)). Settings: HEK293 rat mGluR8, GIRK (G protein-gated inwardly rectifying potassium channel) thallium flux, FluoZin2; at 10 µM; stronger effect = higher value; submaximal glutamate (EC20) added with thallium.
Chain of Metabotropic glutamate receptor 8 (Rattus norvegicus) (P70579 whole entry, looked up): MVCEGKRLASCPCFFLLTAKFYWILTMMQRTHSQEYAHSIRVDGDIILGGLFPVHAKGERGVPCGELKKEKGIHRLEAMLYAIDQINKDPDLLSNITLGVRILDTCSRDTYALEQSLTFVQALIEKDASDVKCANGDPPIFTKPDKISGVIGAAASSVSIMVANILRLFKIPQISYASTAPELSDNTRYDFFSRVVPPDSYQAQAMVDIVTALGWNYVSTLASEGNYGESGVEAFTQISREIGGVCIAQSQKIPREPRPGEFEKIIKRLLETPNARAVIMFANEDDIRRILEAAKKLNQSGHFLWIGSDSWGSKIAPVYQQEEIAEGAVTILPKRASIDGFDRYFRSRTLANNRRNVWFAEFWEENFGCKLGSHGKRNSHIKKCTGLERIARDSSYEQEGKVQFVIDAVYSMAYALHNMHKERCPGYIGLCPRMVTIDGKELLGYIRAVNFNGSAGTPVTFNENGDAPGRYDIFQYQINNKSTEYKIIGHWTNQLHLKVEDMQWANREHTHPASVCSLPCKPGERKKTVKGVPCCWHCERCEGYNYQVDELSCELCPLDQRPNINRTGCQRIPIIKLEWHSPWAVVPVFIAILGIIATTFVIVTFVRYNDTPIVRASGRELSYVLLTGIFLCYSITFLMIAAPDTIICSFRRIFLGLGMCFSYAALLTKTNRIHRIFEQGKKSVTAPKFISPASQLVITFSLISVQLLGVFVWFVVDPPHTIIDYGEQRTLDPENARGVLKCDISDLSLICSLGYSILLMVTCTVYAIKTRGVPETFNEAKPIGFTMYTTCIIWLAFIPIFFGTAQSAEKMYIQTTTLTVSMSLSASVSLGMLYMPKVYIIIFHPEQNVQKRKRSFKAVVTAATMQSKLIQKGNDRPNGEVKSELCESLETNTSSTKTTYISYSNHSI

Row | Compound | z-score
1 | O=C1CC(c2ccccc2)=Nc2ccccc2N1 | -0.0288
2 | COc1ccc(C2SCC(=O)N2CC23CC4CC(CC(C4)C2)C3)cc1 (centres undefined) | -0.23
3 | COCC(=O)Nc1cc([N+](=O)[O-])ccc1C | -0.258
4 | CC1CCCCC1n1c(=S)[nH]c2ccccc2c1=O (centres undefined) | 16.2 (active)
5 | CCOC(=O)c1[nH]c(C)c(/C(O)=C2\C(=O)C(=O)N(CCCN(C)C)C2c2cccnc2)c1C (centres undefined) | -0.333
6 | CC(C)C(=O)Nc1nnc(-c2ccccc2)o1 | 0.162
7 | Cc1nn(C)c(Cl)c1NC(=O)OCc1ccccc1 | -0.064
8 | COc1cc2[nH]c(=O)n(CCC(=O)N3CCC(N4CCCCC4)CC3)c(=O)c2cc1OC | 0.8
9 | Cc1ccc(C)c(NS(=O)(=O)c2c(C)ccc3nsnc23)c1 | -0.891
10 | CCCc1cc(C(=O)Nc2sc3c(c2C#N)CCC3)no1 | 2.21
11 | Cn1nnc2cc(NC(=O)N3CCN(c4ccccn4)CC3)ccc21 | 0.387
12 | O=C(Cn1[nH]c(=O)c2ccccc2c1=O)NCc1cccnc1 | -0.377
13 | CC1CCN(c2oc(-c3ccccc3F)nc2C#N)CC1 | 2.57
14 | COc1ccc(S(=O)(=O)n2nc(-c3ccc(Cl)cc3)cc2N)cc1OC | -0.0966
15 | O=C(Nc1cccc(F)c1)C1CCCN1S(=O)(=O)c1cccc2cccnc12 (centres undefined) | -0.182
16 | O=C(NC(=S)N1CCc2ccccc21)c1ccccc1 | 7.58 (active)
17 | COc1ccccc1OCc1ccc(C(=O)Nc2ccccc2F)cc1 | -0.156
18 | Cc1ccc(Nc2nc3ccccc3s2)cc1 | 0.0689
19 | Cc1ccc(NC(=S)NNc2ncc(C(F)(F)F)cc2Cl)cc1 | 2.19
20 | COC(=O)C1=C(C)N(C)C(=O)/C1=C\c1ccco1 | -0.144
21 | O=Cc1cn(-c2ccccc2)nc1-c1ccc2c(c1)OCCO2 | -1.11
22 | CCOC(=O)c1cc2sccc2n1CC(=O)N1CCCC1 | -0.278

Row | Compound | z-score
23 | CC(C)c1ccc(-c2noc(C3CCCN(S(C)(=O)=O)C3)n2)cc1 (centres undefined) | 5.82 (active)
24 | COc1ccc(OC)c(C2C(C(=O)O)c3ccccc3C(=O)N2C)c1 (centres undefined) | 0.356
25 | O=C(Cn1nnc(-c2ccccc2F)n1)NCCc1ccccc1 | -0.146
26 | CCOC(=O)c1c(C)n(C)c2ccc(O)c(CN3CCN(C)CC3)c12 | 0.0797
27 | CC1CCN(c2ccccc2NC(=S)NC(=O)c2cccs2)CC1 | 1.61
28 | CCOC(=O)c1c(NC(NC(C)=O)C(Cl)(Cl)Cl)sc2c1CCCC2 (centres undefined) | -2.34
29 | O=C1c2cccc3cccc(c23)C(=O)N1c1ccc2ncccc2c1 | -0.261
30 | CC(=O)Nc1ccc(S(=O)(=O)NCC(C)NS(=O)(=O)c2ccc(NC(C)=O)cc2)cc1 (centres undefined) | 0.018
31 | Cc1cccc(-n2ncc3c(NCCc4ccc(S(N)(=O)=O)cc4)ncnc32)c1 | 8.89 (active)
32 | O=C(NC(C(=O)N/N=C/c1c2ccccc2cc2ccccc12)c1n[nH]c(=O)c2ccccc12)c1ccccc1 (centres undefined) | -0.183
33 | Cc1cc(NC(=O)c2ccc(F)cc2F)n(-c2nc3ccccc3[nH]2)n1 | 0.0238
34 | Cc1oc(C(C)(C)C)cc1C(=O)Nc1cccc(C(=O)O)c1 | -2.4
35 | O=C(COC(=O)c1cccnc1Nc1cccc(C(F)(F)F)c1)NC1CCS(=O)(=O)C1 (centres undefined) | -0.275
36 | COc1cc(SC#N)ccc1N=Cc1c(C)[nH]n(-c2ccc(C)cc2)c1=O | 0.469
37 | CC(C)(C)C(=O)NC(=S)NCc1ccccc1 | -0.201
38 | CC1(C)NC(=O)N(CC(O)COc2ccc(-c3ccccc3)cc2)C1=O (centres undefined) | -0.0166
39 | C=CCn1c(SCc2c(C)noc2C)nc2sc3c(c2c1=O)CCCC3 | -0.0819
40 | Cn1c(=O)c2c(nc(CN3CCc4ccccc4C3)n2CC(=O)c2ccccc2)n(C)c1=O | -0.969
41 | CSc1nnc(-c2ccccc2Cl)o1 | -0.168
42 | O=C(Nc1nc2ccccc2s1)c1ccc(Cl)s1 | 1.22
43 | CC(C)Oc1ccc(OCCCN2CCCCCC2)cc1 | -0.0757
44 | CCOC(=O)c1c(-c2ccc(OC)cc2)csc1/N=C/N(C)C | -0.193

Row | Compound | z-score
45 | Cc1ccccc1-c1nc(CN2CCC(C(=O)NCCCN3CCCC3)CC2)c(C)o1 | 2.76
46 | CCN(CC)CCn1cnc2c([nH]c3cccc(OC)c32)c1=O | -0.0646
47 | Cc1ccc(NC(=O)COn2nnc3ccc(S(=O)(=O)N(C)C)cc32)cc1F | 3.29 (active)
48 | NS(=O)(=O)c1ccc(N2N=C(c3ccccc3)CC2c2cccc(F)c2)cc1 (centres undefined) | 0.17
49 | CC(C)[C@H](NC(=O)c1ccccc1)C(=O)OCC(=O)N1CCCc2ccccc21 | 0.0154
50 | O=C(CSc1nnc(-c2ccc(Br)cc2)n1CCc1ccccc1)NC1CCS(=O)(=O)C1 (centres undefined) | -0.076
51 | Cc1ccc(CNC(=S)Nc2ccc(OC(F)F)cc2C)cc1 | -0.531
52 | CCOc1ccccc1N1CCN(C(=O)c2ccccc2)CC1 | -1.51
53 | COc1cc(NCCCCCCCN)c2ncccc2c1 | 2.78
54 | CCC1CCCCN1C(=O)CSc1nnc(-c2ccc(Cl)cc2)o1 (centres undefined) | -0.41
55 | CCOC(=O)c1ccc(CNCc2ccccc2)cc1 | -0.07
56 | O=C(Oc1ccc([N+](=O)[O-])cc1)c1cccnc1 | -0.0965
57 | COc1ccc(NC(=O)CN2CCCCC2)cc1 | 0.473
58 | Cc1ccc(OCCn2c(=O)sc3ccccc32)cc1 | -0.193
59 | CN1CCN(c2ccccc2NC(=O)c2ccc(-c3cccc([N+](=O)[O-])c3)o2)CC1 | -0.00188
60 | O=C(NCCCn1ccnc1)C(Cc1ccc([N+](=O)[O-])cc1)N1C(=O)c2ccccc2C1=O (centres undefined) | 2.67
61 | Cc1csc(SCC(=O)Nc2nc3ccccc3s2)n1 | 3.3 (active)
62 | CCCCNC(=S)N/N=C/c1cc(C)ccc1C | 1.48
63 | CCCn1c(SCC(=O)/C(C#N)=C(\C)N)n[nH]c1=O | -0.649
64 | Cc1ccc(-n2c(Cc3cccn3C)nnc2SCC(=O)NC2CCCCC2)cc1 | 0.061
65 | Nc1nc(-c2cccnc2)nn1C(=O)c1ccco1 | 0.31
66 | COc1ccc(/C=N/n2c(=S)n(C)c3ccccc32)cc1OC | 0.103

Row | Compound | z-score
67 | CNc1nc(SCc2ccccc2)nc(N2CCOCC2)n1 | -0.587
68 | CCOC(=O)C1=C(C)N=c2s/c(=C/c3ccccc3)c(=O)n2C1c1ccc(OC)c(OC)c1 (centres undefined) | -0.183
69 | O=C(Nc1ccc2c(c1)OCCO2)C1CCCN(S(=O)(=O)c2cccc3nsnc23)C1 (centres undefined) | 0.545
70 | S=C(NCc1ccco1)Nc1ccc(N2CCOCC2)cc1 | -0.00184
71 | CNC(=O)c1c(N)sc2c1CCCCC2 | 0.209
72 | CCOc1ccc2[nH]cc(C(=O)N3CCN(C4CCCCC4)CC3)c(=O)c2c1 | -0.123
73 | COc1cccc(-c2nnc(NC(=O)C(C)C)o2)c1 | 0.295
74 | COc1cc(C=O)ccc1OS(=O)(=O)c1ccccc1[N+](=O)[O-] | -0.429
75 | O=C(NCCCN1CCCCCC1)c1ccc2c(c1)NC(=O)C(N1CCOCC1)S2 (centres undefined) | 0.756
76 | CCOCC(=O)Nc1nc2c(s1)C(=O)CC(C)(C)C2 | -0.264
77 | Oc1ccc(Br)cc1/C=N/n1cnc2ccccc21 | 2.45
78 | COCCn1c(=S)[nH]c2cc(C(=O)N3CCN(c4ccc(F)cc4)CC3)ccc2c1=O | 4.3 (active)
79 | Cc1cc(N2CCC(C(=O)NC3CC3)CC2)nc(-c2ccccc2)n1 | 1.41
80 | Cc1c(C(=O)NCC2COc3ccccc3O2)oc2ccc(S(=O)(=O)N(C)C3CCCCC3)cc12 (centres undefined) | -0.0918
81 | CSc1ccc(/C=N/NC(=O)CNc2cccc3ccccc23)cc1 | 0.3
82 | CCCCNC(=O)c1ccccc1C(=O)NCCCC | 0.0704
83 | O=C(NNc1c2ccccc2nc2ccccc12)c1cccc(O)c1 | -0.199
84 | COc1ccc(Cn2nnnc2C(c2ccncc2)N2CCOCC2)cc1 (centres undefined) | 0.39
85 | Cc1cc(CC(C)C)n(-c2nc3ccccc3c(=O)n2OCc2ccccc2)n1 | 0.802
86 | O=C(O)c1cc(S(=O)(=O)Nc2ccccc2C(=O)O)ccc1O | -0.576
87 | COc1ccc(/C=N/OCC(=O)N(Cc2ccc(OC)cc2)c2ccccc2C(=O)O)cc1 | -0.615
88 | COc1ccc(NC(=O)CSc2nc3ncccc3[nH]2)cc1OC | -0.426

Row | Compound | z-score
89 | CCC(C)(C)n1nnnc1C(C(C)C)N1CCSCC1 (centres undefined) | 0.805
90 | CCSC(=O)NC12CC3CC(CC(C3)C1)C2 | -0.316
91 | O=C(NCc1ccc2c(c1)OCO2)C1CC(c2ccccc2O)=NO1 (centres undefined) | 0.36
92 | CCCCN(C)C1=CC2=CC(=C(C#N)C#N)CCC2CC1 (centres undefined) | 5.11 (active)
93 | S=C(Nc1ccccc1)Nc1ccc(OCc2ccc(Cl)cc2Cl)cc1 | -0.223
94 | COc1ccc(O)c(/C=N/n2c(-c3ccco3)csc2=Nc2cccnc2)c1 | 0.368
95 | CC(=O)N1CCC2(CC1)C(C#N)=C(N)OC1=C2C(=O)CC(C)(C)C1 | 0.05
96 | COc1cc(S(=O)(=O)N2CCOCC2)ccc1NC(=O)COC(=O)CC12CC3CC(CC(C3)C1)C2 | 0.016
97 | Cc1cc(C)nc(Sc2ccc(/C=C(\C#N)C(=O)Nc3ccccc3)o2)n1 | -0.125
98 | O=C(Nc1ccncc1)Nc1ccccn1 | -0.133
99 | Cc1ccc(NC(=O)N2CCC(C(=O)NCc3ccccc3)CC2)cc1 | -0.545
100 | O=C(COc1ccc(CO)cc1Cl)Nc1ccc(F)cc1 | 0.647
101 | Cn1cccc1/C=N/n1c(-c2ccc(Cl)cc2Cl)n[nH]c1=S | 2.46
102 | Cc1nccn1CC(O)Cn1c2ccccc2c2ccccc21 (centres undefined) | 2
103 | Clc1ccc(CSc2nnc(-c3ccccn3)n2Cc2ccco2)c(Cl)c1 | 0.104
104 | CCCCCCCCCc1nc(N)n[nH]1 | -0.191
105 | COc1ccccc1CC(=O)Nc1ccc(-c2noc(COc3ccc(Cl)c(C)c3)n2)cc1 | -0.166
106 | CCOc1ccc(NC(=O)NCCCSC2CCCCC2)cc1 | 0.197
107 | CCC1=NN(C(=O)c2cccc(Br)c2)C(O)(c2ccc(Br)cc2)C1 (centres undefined) | 3.84 (active)
108 | Cc1cc(=O)c2ccccc2[nH]1 | 0.0595
109 | Cc1cc(C)c2oc(-c3ccc(C)c(NC(=S)NC(=O)c4cccs4)c3)nc2c1 | 3.57 (active)

From PubChem BioAssay AID488969 (Vanderbilt High Throughput Screening Facility, 2010)
